Measurements from PubChem BioAssay AID504332 (National Center for Advancing Translational Sciences (NCATS), 2011).
Hit rate of the full screen: of about 350,000 compounds, about 31,000 (8.9%) were called active. Not shown: some 15% with an inconclusive outcome. Many of the other results were omitted from the sample, so actives are more common in it than they were. A number with no mark means an inactive call. Calls come from the whole dose curve; as a rule, active = well fitted inhibition curve with a large enough effect; inconclusive = small, poorly fitted or top-dose-only effect; inactive = no such curve, though single readings can be large or run the other way.

Biological target: Histone-lysine N-methyltransferase EHMT2 (Homo sapiens) (UniProt Q96KQ7)
Sequence (Q96KQ7 913-1193 limits assumed): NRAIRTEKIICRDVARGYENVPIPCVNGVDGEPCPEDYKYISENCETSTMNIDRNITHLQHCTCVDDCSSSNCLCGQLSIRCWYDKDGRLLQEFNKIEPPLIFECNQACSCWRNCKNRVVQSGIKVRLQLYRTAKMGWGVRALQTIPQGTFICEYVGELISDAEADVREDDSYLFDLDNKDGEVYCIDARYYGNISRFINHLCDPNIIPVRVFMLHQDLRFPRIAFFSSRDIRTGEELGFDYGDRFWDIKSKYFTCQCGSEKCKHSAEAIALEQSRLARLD
Assay: qHTS Assay for Inhibitors of Histone Lysine Methyltransferase G9a; note: nearly all actives have a fitted effect of over 75% in size
Conditions: G9a H3K9 monomethylation, AlphaScreen, 2 h; series mostly up to 59 µM; activity, negative = inhibition: at the top concentration
Method in brief: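 AlphaScreen read-out: biotin-H3K9 peptide (500 nM) methylation by 20 nM enzyme with 20 uM SAM, 2 h at room temperature after 15 min compound preincubation; anti-monomethyl H3K9 antibody plus donor/acceptor beads, 10 min dark.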
% is set by controls: 0 for no effect and ±100 for the full control effect; potency is the fitted concentration of half-maximal effect.

| Structure (SMILES) | activity, negative = inhibition | Potency |
| --- | --- | --- |
| CCOCCCNC(=O)C(NC(=O)CNC(=O)c1ccccc1)c1ccc(C)cc1 (centres undefined) | 15.3% | – |
| Cc1ccc(S(=O)(=O)N(CCCN(C)C)Cc2ccc3c(c2)OCO3)cc1 | 11.2% [at 102 µM] | – |
| Cc1cccc(-n2cnc(C(=O)Nc3cccnc3)c2)n1 | -4.43% [at 102 µM] | – |
| COc1ccc(NC(=O)NCc2ccc3c(c2)OCO3)c(OC)c1 | 123% [at 102 µM] | – |
| COC(=O)[C@H](Cc1ccccc1)NC(=O)[C@@H]1C[C@H]1[C@@H](NC(=O)OCc1ccccc1)c1ccccc1 | 4.81% [at 102 µM] | – |
| O=C(/C=C\NCC(=O)c1ccccc1)c1ccccc1 | – | 6.31 µM (active) |
| CN(C)c1ccc(N/C=C/C(=O)C(F)(F)F)cc1 | – | 7.08 µM (active) |
| CC(Sc1nnc(-c2cccs2)n1C1CC1)C(=O)NCC1CCCO1 (centres undefined) | 29.1% [at 12.7 µM] | – |
| O=C(OCc1cc(=O)n2nc(C3CC3)sc2n1)c1ccccc1Cl | 0.251% | – |
| CCOc1ccc(NC(=O)CN(C)C(=O)c2cccc(S(=O)(=O)N3CCCC3)c2)cc1OCC | -27.5% [at 102 µM] | – |
| O=C(CN1C(=O)NC2(CCCCC2)C1=O)NCCc1c[nH]c2ccccc12 | 52.5% [at 102 µM] | – |
| COc1ccc(NC(=O)CC2SC(N3CCCCC3)=NC2=O)cc1OC (centres undefined) | 29.8% [at 12.7 µM] | – |
| Cc1ccc(C)c(NC(=S)NNC(=S)Nc2ccc(C(C)C)cc2)c1 | – | 31.6 µM (active) |
| CN1C(=O)/C(=C/c2ccco2)SC1=Nc1cccc(C(=O)O)c1 | – | 28.2 µM (active) |
| COC(=O)c1c(NC(=O)c2cc(=O)c3c(C)cc(C)cc3o2)sc2c1CCCC2 | -3.65% | – |
| COc1ccc(C(=O)NCc2ccc(C)cc2)cc1S(=O)(=O)N1CCCC1 | -16.6% [at 0.0925 µM] | – |
| CCN(CC)S(=O)(=O)c1cc(C(=O)Nc2ccccn2)ccc1C | -27.2% [at 12.7 µM] | – |
| OCC(CO)NC1C[C@](O)(CO)[C@@H](O)[C@H](O)[C@H]1O (some centres undefined) | 19.5% | – |
| O=C(OCC(=O)N1CCc2ccccc21)c1ccc([N+](=O)[O-])cc1 | -12.4% [at 2.33 µM] | – |
| Cc1ccc(CSCC2Nc3ccc(C(=O)N4CCN(c5ccc(F)cc5)CC4)cc3NC2=O)cc1 (centres undefined) | – | 2.24 µM (active) |

| Structure (SMILES) | activity, negative = inhibition | Potency |
| --- | --- | --- |
| O=C(O)c1ccccc1CSc1nc2ccccc2s1 | – | 10 µM (active) |
| O=C(NCCc1ccc(F)cc1)c1ccc(S(=O)(=O)N2CCCCC2)cc1 | -29.8% [at 102 µM] | – |
| CCOC(=O)c1c(CNCc2ccccc2F)c2sc(C)cc2n1C | 12% [at 12.7 µM] | – |
| COc1cc(Cl)c(C)cc1NC(=O)CCc1nc2cccnc2n1Cc1cccs1 | -19.7% | – |
| O=C(CSc1n[nH]c(-c2cccs2)n1)N1CCCCC1 | -2.34% [at 2.33 µM] | – |
| O=C(CCc1nnc2ccc(NCc3ccco3)nn12)Nc1cc(F)ccc1F | -3.92% [at 102 µM] | – |
| CCCN1CCN(CCCNC(=O)Cn2nc(CC)n3c(cc4occc43)c2=O)CC1 | 2.34% | – |
| CC1CCN(c2ccc([N+](=O)[O-])cc2C(N)=O)CC1 | 10.6% [at 102 µM] | – |
| O=C(Nc1cc(-c2nc3ccccc3o2)ccc1Cl)c1cc([N+](=O)[O-])ccc1N1CCOCC1 | -4.37% | – |
| S=C(NCCc1ccccc1)N1CCCCC1 | -19.5% [at 102 µM] | – |
| CCOc1ccc(OCC)c(NS(=O)(=O)c2ccc3[nH]c(=O)ccc3c2)c1 | 3% | – |
| CN(C(=O)COC(=O)c1cc(-c2ccco2)nc2ccccc12)C1CCS(=O)(=O)C1 (centres undefined) | – | 2.51 µM (active) |
| O=C(c1ccco1)N1CCC2(CC1)CCN(c1ncccn1)CC2 | 4.8% [at 12.7 µM] | – |
| COc1ccc(-n2c(SCC(=O)Nc3ccc(Cl)c(C)c3)nc3n[nH]c(C)c3c2=N)cc1 | 8.7% | – |
| CCc1cccc(NC(=O)CN(c2ccc(C)c(C)c2)S(=O)(=O)c2ccsc2C(=O)OC)c1 | 5.26% | – |
| CCc1ccc(CNC(=O)c2ccc(CS(=O)c3ccc(Br)cc3)o2)cc1 (centres undefined) | -1.56% | – |
| COc1ccc(N2CCN(S(=O)(=O)CCNC(=O)C34CC5CC(CC(C5)C3)C4)CC2)cc1 | – | 44.7 µM (active) |
| CC(C)C(=O)Nc1ccc(C(=O)NNC(=O)c2cccs2)cc1 | 61.3% | – |
| O=C(COC(=O)c1ccccc1SCC(=O)N1CCCC1)Nc1ccccc1OC(F)F | 13.9% [at 0.501 µM] | – |
| CCOc1ccc(CNC(=O)c2ccc(CS(=O)c3ccccc3)o2)cc1 (centres undefined) | -27.7% | – |

| Structure (SMILES) | activity, negative = inhibition | Potency |
| --- | --- | --- |
| Cc1cccc(N2CC(C(=O)Nc3ccccc3N3CCCC3)CC2=O)c1C (centres undefined) | – | 70.8 µM (active) |
| CCc1ccc(NS(=O)(=O)c2ccc3[nH]cc(C(=O)NCCc4cccc(C)c4)c(=O)c3c2)cc1 | -19.8% | – |
| NC(=O)NCCCC(=O)O | -0.244% [at 12.7 µM] | – |
| CCOC(=O)c1c(NC(=O)CN2C(=O)NC3(CCC(C)CC3)C2=O)sc(C)c1CC (centres undefined) | -0.128% | – |
| CC1CCC(CN2CCN=C2N(C)C)CC1 (centres undefined) | 11.1% [at 12.7 µM] | – |
| CN(C1CCS(=O)(=O)C1)S(=O)(=O)c1ccc2ccccc2c1 (centres undefined) | 5.42% [at 102 µM] | – |
| Cc1ccc(F)cc1NC(=O)c1cccc(N(C)C)c1 | 13.5% | – |
| Cn1c(=O)c2cn(-c3cccc4ccccc34)cc2n(C)c1=O | 5.87% [at 2.33 µM] | – |
| Cc1cc2nc(SCCN3CCOCC3)[nH]c2cc1C | 12.3% | – |
| Cc1nnc(SCC(=O)NCc2ccccc2Cl)c2nn(-c3ccccc3)c(C)c12 | -24.3% | – |
| c1csc(-c2cn3c(n2)SCC3)c1 | – | 17.8 µM (active) |
| Cc1ccc(Cl)c(OCC(=O)N(C)CC(=O)Nc2ccc(N3CCOCC3)cc2)c1 | 10.6% [at 0.501 µM] | – |
| Cc1ccccc1-n1nc(SCC(=O)O)sc1=S | – | 50.1 µM (active) |
| CCOC(=O)c1c(NC(=O)C2CC=CCC2C(=O)O)sc(C)c1CC (centres undefined) | -8.47% [at 102 µM] | – |
| Cc1nn2c(=O)cc(COC(=O)c3cccc(NC(=O)COc4ccccc4Cl)c3)nc2s1 | 16.4% | – |
| CCOC(=O)Nc1sc(C(=O)N(C)C)c(C)c1C(=O)OCC | 27.3% [at 102 µM] | – |
| Cc1nn(-c2ccccc2)c(C)c1C(=O)OCC(=O)NC(=O)NC1CCCCC1 | 14.9% | – |
| COc1cc(C(=O)N/C(=C\c2cn(C)c3ccccc23)C(=O)N2CCOCC2)cc(OC)c1OC | -9.22% [at 102 µM] | – |
| CCOc1ccc(CCNC(=O)COC(=O)c2c(OC)cccc2OC)cc1OCC | -6.24% [at 2.33 µM] | – |
